In PubChem BioAssay AID1531 (NMMLSC, 2009) one finds binding response (% of control) data, which are given here for 83 compounds.

Molecules are shown by their SMILES. The whole screen tested about 290,000 compounds, of which about 3,300 (1.1%) were called active. This excerpt belongs to a sample that is enriched for actives. Unmarked numbers belong to inactive results. No stated cut-off is given here; in the data, active means binding response below about 67% or above about 130%; inconclusive means no clear call, values can overlap the other calls; inactive means in between.

The assay has as its target Mitogen-activated protein kinase kinase kinase 2 (Homo sapiens) (UniProt Q9Y2U5). The assay is described as follows: modulators of MEK5 binding to wildtype MEKK2, primary screen, biochemical, multiplex bead flow cytometry, Alexa488-MEK5 (AID 1531). As to conditions: Alexa488-MEK5 binding to MEKK2 WT, at 10 µM, actives lie on both sides. (In general: Flow cytometry measures light scatter and fluorescence of single cells or particles in a stream.)
As for `Cc1cccc(C)c1NC(=O)N1CC(C)OC(C)C1` (stereo not drawn), the binding response (% of control) was 107%.

As for `CCOC(=O)C[C@H]1c2ccc(C(F)(F)F)cc2S(=O)(=O)N1c1ccccc1`, the binding response (% of control) was 98%.

As for `O=C(NCCO)C(=O)NCC(c1ccc2c(c1)OCO2)N1CCN(c2ccc(F)cc2)CC1` (stereo not drawn), the binding response (% of control) was 99%.

Take `CS(=O)(=O)Nc1cccc(C2=NN(C(=O)c3cccc(F)c3)C(c3cccs3)C2)c1` (stereo not drawn): the binding response (% of control) is 102%.

As to `CCOc1ccccc1N1C(=O)CC(Sc2nccc(C)n2)C1=O` (stereo not drawn), the binding response (% of control) was 105%.

On to `COC(C/C=C/C(=O)[C@@H](C)OCc1ccccc1)OC`, for which the binding response (% of control) was 99%.

With `Cc1ccc(-n2ncc(C(=O)NC3CC3)c2C2CCN(C(=O)OC(C)(C)C)CC2)c(C)c1`, the binding response (% of control) is 96%.

`CNC(C)C#Cc1ccc2sc3cc(OC)c(OC)cc3c(=O)c2c1` (stereo not drawn): the binding response (% of control) is 136% (active).

With `COc1ccc(S(=O)(=O)NC(C)C(=O)NCc2ccncc2)cc1Cl` (stereo not drawn), the binding response (% of control) is 98%.

In the case of `COc1ccc(-c2[nH]ncc2CN(C)Cc2c(C)n[nH]c2C)c(OC)c1`, the binding response (% of control) is -2% [inhibitor] (active).

In the case of `CCOc1cc(C)c(S(=O)(=O)NCc2ccccn2)cc1C`, the binding response (% of control) was 102%.

Turning to `Nc1ccc(S(=O)(=O)Nc2nccc(/C=C/c3ccc(Br)s3)n2)cc1`, the binding response (% of control) is 93%.

Regarding `Cc1ccc(NC(=S)NCCc2ccc(Cl)cc2)c(C)c1`, the binding response (% of control) is 111%.

Consider `CCCCNC(=O)N(O)C1N(/N=C/c2ccccc2O)C(=S)SC1(C)C` (stereo not drawn), for which the binding response (% of control) was 101%.

As to `CN1CCN(Cc2nc3cc(NC(=O)COc4ccc([N+](=O)[O-])cc4)ccc3n2C)CC1`, the binding response (% of control) is 109%.

On to `CCc1nn(CC(=O)N2CCN(CC)CC2)c(=O)c2cccn12`, for which the binding response (% of control) was 95%.

Turning to `CN=c1scc(-c2cc(OC)ccc2OC)n1/N=C/c1c(C)[nH]c2ccccc12`, the binding response (% of control) is 10% (active).

As to `N#C/C(=C\c1cccnc1)C(=O)Nc1ccc(SC(F)F)cc1`, the binding response (% of control) is 107%.

On to `Cc1ccc(-c2nc(-c3ccncc3)no2)c(C)c1`, for which the binding response (% of control) was 104%.

Consider `Cc1noc(C)c1C(=O)OCC(=O)/C=C1\N(C)c2ccccc2C1(C)C`, for which the binding response (% of control) was 96%.

For the compound `COc1cc2ccccc2cc1C(=O)N(CCN(C)C)c1nc2c(F)cccc2s1`, the binding response (% of control) was 113%.

Take `CN(Cc1ccccc1)CC(O)COc1ccc(CNCc2cc3ccccc3s2)cc1` (stereo not drawn): the binding response (% of control) was 138% (active).

Consider `COc1ccccc1N1CCN(CCCCOc2ccc(F)cc2)CC1`, for which the binding response (% of control) is 135% (active).

Take `O=C(NCc1ccco1)/C(=C\c1cccc([N+](=O)[O-])c1)NC(=O)c1ccco1`: the binding response (% of control) was 101%.

Regarding `COC(=O)C(C)n1cnc2c(nnn2-c2cccc(Cl)c2)c1=O` (stereo not drawn), the binding response (% of control) was 106%.

On to `CCN(C(=O)COc1ccc(C(=O)c2ccccc2)cc1)c1ccccc1`, for which the binding response (% of control) is 101%.

With `COc1ccc(CNC(=O)[C@@H]2CC=C[C@@H]3CCN(C4CC4)C(=O)[C@@H]32)cc1`, the binding response (% of control) was 98%.

As for `COc1ccc(C2CC(=O)Nc3cc(C)c(C)cc32)c(OC)c1OC` (stereo not drawn), the binding response (% of control) was -2% [inhibitor] (active).

For `CCCCCc1c(C)nc(N2CCN(Cc3ccc4c(c3)OCO4)CC2)[nH]c1=O`, the binding response (% of control) was 97%.

In the case of `CC(C)c1c(C(=O)N/N=C/c2ccccc2C(=O)O)nnn1-c1nonc1N`, the binding response (% of control) was 102%.

As for `S=C(NCc1ccc(Cl)cc1)NC12CC3CC(CC(C3)C1)C2`, the binding response (% of control) was 160% (active).

With `COC(C[C@@H](O)C[C@@H](O)[C@H](C)OCc1ccccc1)OC`, the binding response (% of control) was 97%.

For the compound `CCc1ccc(-c2cc3c(=O)n(CC(=O)NCCCN4CCN(Cc5ccccc5)CC4)nc(C)n3n2)cc1`, the binding response (% of control) is 141% (active).

Consider `CN(C)CCCN(C(=O)COc1ccccc1)c1nc2c(Cl)cccc2s1`, for which the binding response (% of control) was 338% (active).

For the compound `COc1ccccc1/C=N/Nc1nc(C)c(C(C)=O)s1`, the binding response (% of control) was 95%.

For `COCCCNC(=O)[C@H]1N2C(=O)c3ccccc3C2SC1(C)C` (stereo partly drawn), the binding response (% of control) was 103%.

For the compound `COc1cccc(CNCCc2c[nH]c3ccccc23)c1OCc1ccccc1F`, the binding response (% of control) was 159% (active).

With `O=C(CN1CCN(c2ccccn2)CC1)NC1CCCCC1`, the binding response (% of control) is 104%.

`COCCNC(=S)Nc1cc(S(=O)(=O)N2CCOCC2)ccc1N1CCCCC1`: the binding response (% of control) was 103%.

For the compound `COCCNC(=O)CN(Cc1ccco1)C(=O)CCC(=O)Nc1nccs1`, the binding response (% of control) is 103%.

With `COc1cccc(CNC(=O)Cc2csc(Nc3nc(=S)[nH]c4ccccc34)n2)c1`, the binding response (% of control) is 90%.

Regarding `O=C(NCCCN1CCOCC1)c1cc(-c2ccc(Cl)cc2)on1`, the binding response (% of control) is 103%.

Consider `Cc1cc(C)c2nc(N(CCN(C)C)C(=O)/C=C/c3cccs3)sc2c1`, for which the binding response (% of control) was 165% (active).

In the case of `Cc1cc(/C=C2/C(=N)N3C(=NC2=O)SN=C3S(C)(=O)=O)c(C)n1-c1ccccc1`, the binding response (% of control) is -2% (active).

On to `c1ccc2cc(OCCN3CCCC3)ccc2c1`, for which the binding response (% of control) was 102%.

In the case of `CCOC(=O)Nc1ccc2c(c1)N(C(=O)CCCl)c1ccccc1[S@]2=O`, the binding response (% of control) is 107%.

Consider `Cc1cc(CN(C)C(=O)c2cc(COc3ccc(C)c(C)c3)on2)n[nH]1`, for which the binding response (% of control) is 109%.

Consider `CC(C)(C)c1nnc(NC(=O)C2c3ccccc3Oc3ccccc32)s1`, for which the binding response (% of control) is 39% [inhibitor] (active).

Take `S=C(Nc1cccnc1)Nc1ccccn1`: the binding response (% of control) was 99%.

As for `N#Cc1c(Cl)nc(-c2cccnc2)nc1-c1ccccc1`, the binding response (% of control) was 106%.

For the compound `COc1cccc(OCC(=O)Nc2ccccc2C(N)=O)c1`, the binding response (% of control) was 115%.

As for `CCC1=Nc2cc(C(=O)NCCN3CCCC3)ccc2Sc2ccc(C)cc21`, the binding response (% of control) is 155% (active).

Turning to `O=C(Nc1ccc(C(=O)N2CCCCC2)cc1)c1cccc([N+](=O)[O-])c1`, the binding response (% of control) is 100%.

Regarding `NC(N)=N/N=C/c1ccc(OCc2ccc(Cl)cc2Cl)cc1`, the binding response (% of control) was 213% (active).

Turning to `O=C(NC1CCCC1)C(c1c(F)cccc1Cl)N(C(=O)c1csnn1)C1CC1` (stereo not drawn), the binding response (% of control) was 95%.

With `CC(C)CNS(=O)(=O)c1ccc(C(=O)Nc2ccc3c(c2)OCO3)cc1`, the binding response (% of control) is 103%.

Regarding `O=C(NCCCN1CCCCCC1)C1CC(=O)N(C2CCCC2)C1` (stereo not drawn), the binding response (% of control) was 162% (active).

Consider `CCCCCCCCCCCCN1[C@@H](CC(C)=O)c2cc(F)cc(F)c2S1(=O)=O`, for which the binding response (% of control) was 103%.

Turning to `O=[N+]([O-])c1ccc(N/N=C/c2ccccc2)cc1`, the binding response (% of control) is 99%.

For the compound `CCOc1cc2ccccc2cc1C(=O)Nc1ccccn1`, the binding response (% of control) was 108%.

Consider `O=C(CN1C(=O)c2cccnc2Oc2ccc(Cl)cc21)Nc1ccc(F)cc1`, for which the binding response (% of control) was 50% [inhibitor] (active).

For the compound `CCC(=O)c1ccc(OCC(=O)Nc2ccc3nc(C)sc3c2)cc1`, the binding response (% of control) is 87%.

In the case of `COc1ccc(C(C)NC(=S)NC2CCCCC2)cc1OC` (stereo not drawn), the binding response (% of control) is 101%.

`Cc1ccc(C23CC4CC(CC(C(=O)NCC(=O)O)(C4)C2)C3)cc1`: the binding response (% of control) is 105%.

As to `COc1cccc(OCCCN2CCCCCC2)c1`, the binding response (% of control) is 102%.

Consider `CCc1nnc(SCc2cccc(F)c2)nc1CC`, for which the binding response (% of control) is 103%.

Turning to `CCCCOC(=O)Cn1c(=O)n(CC(=O)OCCCC)c2cc(C)ccc21`, the binding response (% of control) is 97%.

Take `Cc1ccc(NC(=O)CN(C)CC(=O)Nc2cccc(F)c2)cc1[N+](=O)[O-]`: the binding response (% of control) is 97%.

Consider `CS(=O)(=O)N(CC(=O)N1CCCCCC1)c1cccc(Cl)c1Cl`, for which the binding response (% of control) is 108%.

For `COc1cc(Br)c(-c2sc(Nc3ccccc3)n[n+]2-c2ccccc2)cc1OC`, the binding response (% of control) is 152% (active).

Take `CC(C)(c1ccccc1)c1ccc(OCCN2CCCC2)cc1`: the binding response (% of control) was 119%.

Turning to `C=CCC1(C(=O)N(C)Cc2ccccc2)CCN(C(=O)OC(C)(C)C)CC1`, the binding response (% of control) is 94%.

Regarding `CCOCCCn1c(SCC(=O)Nc2cc(OC)ccc2OC)nc2ccccc2c1=O`, the binding response (% of control) is 105%.

As to `Cc1ccc(S(=O)(=O)N2CCN(C(=O)CSc3cc(C)ccc3C)CC2)c(C)c1`, the binding response (% of control) is 104%.

On to `Cc1ccccc1Cn1c(=O)[nH]c2ccccc21`, for which the binding response (% of control) is 48%.

For `CCN1C(=O)N[C@@H](CCc2ccccc2)C(C(=O)OC)=C1C`, the binding response (% of control) is 94%.

Turning to `CC(C)c1ccccc1OCC(O)CN(CC(O)COc1cccc2ccccc12)C(C)C` (stereo not drawn), the binding response (% of control) was 181% (active).

Take `O=C(NC1CCN(Cc2ccccc2)CC1)c1ccccc1F`: the binding response (% of control) was 101%.

In the case of `COc1ccc(S(=O)(=O)NCCc2c[nH]c3ccccc23)cc1OC`, the binding response (% of control) was 100%.

For `COc1ccc(CNC(=O)C2CCN(S(=O)(=O)c3ccc(SC)cc3)CC2)cc1`, the binding response (% of control) was 105%.

Regarding `NS(=O)(=O)c1ccc(NC(=S)N2CCCC2)cc1`, the binding response (% of control) is 100%.

With `CC1(C)CC[C@]2(C(=O)O)CC[C@]3(C)C(=CCC4[C@@]5(C)CC[C@H](O)C(C)(C)C5[C@H](O)C[C@]43C)[C@@H]2C1` (stereo partly drawn), the binding response (% of control) was 100%.

On to `Cc1nc2nc[nH]n2c(=O)c1C/C=C/c1ccccc1`, for which the binding response (% of control) was 83%.
